Experiments:
Settings in all cases: concentration: 1 μM, replicates: in singlicate; n = 1
[1] = system: TESK1
[2] = system: TGFBR1
[3] = system: TGFBR2
[4] = system: TIE1
[5] = system: T1, TIE2
T1 construct: gene TEK

[6] = system: TLK1
[7] = system: TLK2
[8] = system: TNIK
[9] = system: TNK1
[10] = system: TNK2
[11] = system: TNNI3K
[12] = system: T2, TRKA
T2 construct: gene NTRK1

[13] = system: TRKB
[14] = system: T3, TRKC
T3 construct: gene NTRK3

[15] = system: TRPM6
[16] = system: TSSK1B
[17] = system: TSSK3
[18] = system: TTK
[19] = system: TXK
[20] = system: TYK2(JH1domain-catalytic)
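Note: KINOMEscan kinase panel screen.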

SMILES	%Inh [1] [%]	%Inh [2] [%]	%Inh [3] [%]	%Inh [4] [%]	%Inh [5] [%]	%Inh [6] [%]	%Inh [7] [%]	%Inh [8] [%]	%Inh [9] [%]	%Inh [10] [%]	%Inh [11] [%]	%Inh [12] [%]	%Inh [13] [%]	%Inh [14] [%]	%Inh [15] [%]	%Inh [16] [%]	%Inh [17] [%]	%Inh [18] [%]	%Inh [19] [%]	%Inh [20] [%]
COc1cc(Nc2ncc3c(C)nc(-c4cc5ccccc5[nH]4)n3n2)cc(OC)c1OC [GW869516]	1	14	0	46	32	0	0	47	49	17	33	4	0	0	0	6	0	36	10	0
NCCCC(NC(=O)c1cc(Br)c(-c2ccnc3[nH]ccc23)s1)c1ccccc1.O=C(O)C(F)(F)F.O=C(O)C(F)(F)F (centres unmarked) [GSK1287544]	16	0	0	73	15	0	0	3	0	0	0	53	11	17	16	17	1	21	18	75
COc1ccc(Nc2nccc(NCCNC(=O)c3cc4ccccc4s3)n2)cc1 [GSK1379896]	0	0	0	0	0	0	0	0	0	4	13	18	0	0	34	0	20	0	0	25
COc1cc2c(cc1OCCN1CCNCC1)ncc1c3ccc(C#N)cc3[nH]c21	2	20	0	1	5	25	0	76	4	0	0	99.8	94.1	77	100	22	15	0	11	50
O=C(NC1CCN(c2ccnc(Nc3ccc(F)cc3)n2)C1)c1cc2ccccc2s1 (centres unmarked) [GSK1379716]	31	39	0	24	0	7	0	1	0	21	4	10	0	8	22	5	19	17	8	2
O=C(Nc1n[nH]c2nc(-c3ccc(O)cc3)ccc12)C1CC1 [SB-710363]	0	0	0	0	11	18	0	95.1	0	0	0	26	0	41	0	0	37	0	0	9
Cl.NC(=O)c1cccc(Nc2nccc(Nc3ccc(Oc4c(Cl)cccc4Cl)c(Cl)c3)n2)c1 [GW659009]	0	0	29	33	0	0	0	0	36	0	0	20	7	11	36	8	88	10	0	21
COc1cccc(-c2ccc3c(NC(=O)C4CC4)n[nH]c3n2)c1 [SB-710903]	36	27	0	0	0	3	0	82	0	9	5	0	66	58	0	0	3	0	0	52
Cc1ccc(S(=O)(=O)Nc2ccc(Nc3nccc(Nc4cccc5[nH]ncc45)n3)cc2)cc1 [GSK581271]	13	20	91.2	9	0	0	0	0	0	27	7	0	33	24	11	4	11	0	77	42
CN(C)S(=O)(=O)c1cc(-c2ccc3nccc(-c4cccc(S(N)(=O)=O)c4)c3c2)cnc1N [GSK1669921]	0	0	0	26	0	0	0	13	42	9	8	87	0	48	4	3	18	47	26	13
Cc1ccc(C(=O)N2CC[C@@H](O)C2)cc1-n1c(C)cc(OCc2ccc(F)cc2F)c(Br)c1=O	0	16	0	0	20	13	0	0	0	0	0	0	0	0	0	0	0	3	0	0
O=C(O)C(F)(F)F.O=C(O)C(F)(F)F.O=c1[nH]ccc2nc(N[C@@H]3CCCNC3)nc(Nc3ccc(S(=O)(=O)N4CCOCC4)cc3)c12 [GSK2177277]	0	32	0	66	0	94.3	98.2	99.5	73	26	15	100	92.5	98	19	95.1	99.7	96.8	35	99.7
Cc1ccc(C)c(NC(=O)NC2CCN(c3ccnc(Nc4ccc(F)cc4)n3)C2)c1 (centres unmarked) [GSK1379720]	28	12	0	0	0	0	0	0	0	21	4	0	51	65	14	0	15	13	16	36
Clc1ccc(-c2nn3ncccc3c2-c2ccnc(Nc3ccc4c(c3)OCCO4)n2)cc1 [GW829116]	11	46	23	24	0	0	0	31	46	0	0	0	0	0	7	0	0	2	0	0
COc1cc(Nc2nccc(N3CCC(NC(=O)Nc4cccc(C(C)=O)c4)C3)n2)cc(OC)c1OC (centres unmarked) [GSK1379753]	1	0	0	27	1	0	0	0	21	19	9	62	63	92.3	41	6	9	21	0	45
COCCOCCOc1cc2ncc3c4ccc(C#N)cc4[nH]c3c2cc1OC	18	0	0	0	0	0	0	87	0	9	9	98	90	78	0	0	0	26	4	0
COc1ccc(Nc2nccc(N3CCC(NC(=O)Nc4cccc(OC)c4)C3)n2)cc1 (centres unmarked) [GSK1379742]	36	0	9	0	0	0	0	0	0	12	0	54	40	76	0	0	18	0	0	24
O=C(Nc1n[nH]c2cc(-c3ccoc3)ccc12)C1CC1 [SB-738481]	0	0	0	0	5	7	0	42	0	0	0	30	25	49	0	0	0	0	20	51
Cn1cc(-c2[nH]c3cc(NC(=O)[C@H](N)C4CCCCC4)cc4c3c2C=NNC4=O)cn1	15	0	66	83	42	8	1	91.9	68	48	54	91.6	64	57	11	73	23	0	32	95.1

— PMC5540273 (PLoS ONE, 2017)
